The results in this text go back to PubChem BioAssay (NCATS).

Each structure is given as a SMILES string. Records with an inconclusive call do not appear. Entries that show only a call come without a potency. Activity calls are given as the source filed them. Calls follow the shape of the dose curve; as a rule, active = well fitted cell-killing curve with a large enough effect; inconclusive = small, poorly fitted or top-dose-only effect, or effect the other way; inactive = no such curve, though single readings can be large or run the other way.
Potency is read from the fitted curve at half-maximal effect.

The nature of this test: Quantitative highthroughput screen to assess conditional lethalithy of SEM cells grown in RPMI1640 with unreated serum (RPMI+s) (AID 1963883). Also: nearly all actives have a fitted effect of over 35% in size. As to conditions: SEM B-ALL cells, CellTiter-Glo viability, 48 h; series mostly up to 45.8 µM. The text has this: Assay Provider: Jason Cantor Ph.D.
Department of Biochemistry
University of Wisconsin-Madison, Madison, WI, USA
Chemical screening studies have identified drug sensitivities across hundreds of cancer cell lines but most putative therapeutics fail to translate. Discovery and development of drug candidates in models that more accurately reflect nutrient levels in human blood is a major challenge. Here we performed high-throughput screens in conventional versus Human Plasma-Like Medium (HPLM) to identify compounds that were "missed" when screening using the artificial culture condition. Sets of conditional anticancer compounds spanned phases of clinical development and included non-oncology drugs were assessed. […] We also traced conditional phenotypes for several chemotherapeutics to availability of HPLM-specific metabolites and confirmed others for compounds whose reported targets are encoded by nonessential genes. Our findings establish generalizable strategies for exploiting conditional lethality in HPLM to reveal therapeutic candidates and mechanisms of action in cancer cells.
Described herein are the results of each viability screens against three cell lines: NOMO1 (an acute myeloid leukemia cell line); P12-Ichikawa (a T-cell acute lymphoblastic leukemia); and SEM (a B-cell ALL). Each assay was screened using 3 different cell culture media: homemade human plasma-Like medium with 10% dialyzed fetal bovine serum (HPLM+ds); RPMI1640 with 10% untreated FBS and 5mM glucose (RPMI+s); and RPMI1640 with 10% dialyzed fetal bovine serum and 5 mM glucose (RPMI+ds).
PROTOCOL TABLE (as described by Inglese J, Shamu CE and Guy RK. 2007)
SEQUENCE No. (e.g., 1, 2, 3, etc.); […] (e.g., Cells, Incubation, Reagent, etc.); VALUE and DESCRIPTION.
1; Cells; 5 uL; white, solid bottom 1536-well Greiner assay plate.
2; Compounds; 23 nL; Kalypsis pin tool (Wako USA) equipped with a 1536-well pin head to transfer to the assay plates.
3; Incubation; 48 hours; 37C incubation.
4; Reagent; 3 uL; CellTiter Glo (Promega).
5; Incubation; 5 min, room temperature
6; Detection; Luminescence, Viewlux PerkinElmer.
NOTES (numbers refer to Sequence numbers above)
1. Briefly, 5 ul of cell reagent was dispensed using a Multidrop Combi Dispenser. The NOMO1 and SEM cells were plated at 500 cells/well and the P12-Ichikawa line at 1000 cells/well.
2. After seeding the cells, 23 nL of MIPE 4.1 library compounds (in DMSO) were added to each plate using a Kalypsys 1536 Pintool dispenser. Bortezomib at final concentration of […] and DMSO were added to each plate as positive and negative controls respectively. For each screen, MIPE 4.1 compounds were added over an eleven-point concentration range […] in 3-fold dilutions.
3. Each plate was covered with a stainless steel gasketed lid to prevent evaporation and incubated for 48 hour at 37C, 95% relative humidity, and 5% CO2.
4-5. Three microliter CellTilter-GloTM luminescent substrate mix (Promega) reagent was added to the assay plate and incubated at room temperature for 5 min.
6. The luminescence signal was measured using a ViewLux (PerkinElmer) multiplate reader with a 2 second exposure time per plate. Data for each compound were normalized as percent viability such that measurements for DMSO and the empty well controls in each plate were defined as 100% and 0%, respectively.
(Cellular ATP, detected with luciferase, serves as a proxy for viable cell number.)
Turning to `Cc1cnc(Nc2ccc(CN3CCOCC3)cc2)nc1Nc1cccc(S(=O)(=O)NC(C)(C)C)c1`, the Potency was 469 nM (active).

Take `CC[C@@]1(O)C(=O)OCc2c1cc1n(c2=O)Cc2cc3cc(O)ccc3nc2-1`: the Potency is 41.8 nM (active).

For `COc1ccccc1OCC(O)CN1CCN(CC(=O)Nc2c(C)cccc2C)CC1` (stereo not given), the Potency entry was “inactive”.

Take `C[C@]12C=CC(=O)N[C@@H]1CC[C@H]1[C@H]3CC[C@@H](C(=O)Nc4cc(C(F)(F)F)ccc4C(F)(F)F)[C@@]3(C)CC[C@@H]12`: the Potency result was “inactive”.

`CC(C)NCC(O)COc1ccc(CCOCC2CC2)cc1` (stereo not given): the Potency result is “inactive”.

As to `CCN(C)C(=O)Oc1cccc([C@H](C)N(C)C)c1`, the Potency result is “inactive”.

As to `Cc1cccc(CN2CCN(C(c3ccccc3)c3ccc(Cl)cc3)CC2)c1` (stereo not given), the Potency result is “inactive”.

For `CO[C@@H]1[C@@H](O)[C@H](O)[C@@H](n2c3c(Cl)cccc3c3c4c(c5c6cccc(Cl)c6[nH]c5c32)C(=O)NC4=O)O[C@@H]1CO`, the Potency was 235 nM (active).

On to `CCCCCCCCCCCCCC(=O)N[C@H](CO)[C@H](O)c1ccc([N+](=O)[O-])cc1`, for which the Potency was 743 nM (active).

For the compound `O=C(CCCCCCNC(=O)c1cnc(N(c2ccccc2)c2ccccc2)nc1)NO`, the Potency was 5900 nM (active).

Regarding `CN(C)C/C=C/C(=O)Nc1ccc(C(=O)Nc2cccc(Nc3ncc(Cl)c(-c4c[nH]c5ccccc45)n3)c2)cc1`, the Potency was 186 nM (active).

For `Nc1nc(OCc2ccccc2)c2[nH]cnc2n1`, the Potency result was “inactive”.

Regarding `CC[C@H]1OC(=O)[C@H](C)[C@@H](O[C@H]2C[C@@](C)(OC)[C@@H](O)[C@H](C)O2)[C@H](C)[C@@H](O[C@@H]2O[C@H](C)C[C@H](N(C)C)[C@@H]2O)[C@](C)(OC)C[C@@H](C)C(=O)[C@H](C)[C@@H](O)[C@]1(C)O`, the Potency result was “inactive”.

For `OC[C@H]1O[C@@H](Oc2ccc(O)cc2)[C@H](O)[C@@H](O)[C@H]1O`, the Potency entry is “inactive”.

Turning to `Cc1ccc(-n2nc(C(C)(C)C)cc2NC(=O)Nc2ccc(OCCN3CCOCC3)c3ccccc23)cc1`, the Potency was 132 nM (active).

`CCCCC(F)(F)[C@@]1(O)CC[C@H]2[C@H](CC(=O)[C@@H]2CCCCCCC(=O)O)O1`: the Potency entry is “inactive”.

As to `CO[C@H]1C=CO[C@@]2(C)Oc3c(C)c(O)c4c(O)c(c5c(c4c3C2=O)NC2(CCN(CC(C)C)CC2)N=5)=NC(=O)C(C)=CC=C[C@H](C)[C@H](O)[C@@H](C)[C@@H](O)[C@@H](C)[C@H](OC(C)=O)[C@H]1C`, the Potency entry was “inactive”.

`CC(C)(C)c1nc(-c2cccc(NS(=O)(=O)c3c(F)cccc3F)c2F)c(-c2ccnc(N)n2)s1`: the Potency is 2640 nM (active).

In the case of `CC1(C)C(=O)N(CCN2CCC(C(=O)c3ccc(F)cc3)CC2)c2ccccc21`, the Potency entry was “inactive”.

In the case of `c1cc(-c2cnn3cc(-c4ccc(OCCN5CCCCC5)cc4)cnc23)ccn1`, the Potency result is “inactive”.

As for `CN1C[C@H]2c3ccccc3Oc3ccc(Cl)cc3[C@@H]2C1`, the Potency was 26400 nM (active).

In the case of `CC(C)Nc1cc(C(F)(F)F)cc2nc(NC(=O)c3cccnc3)nn12`, the Potency is 1180 nM (active).

Take `Oc1cc2c(cc1O)C1c3ccc(O)c(O)c3OCC1(O)C2` (stereo not given): the Potency entry is “inactive”.

For the compound `CN1c2cc(O)c(N=NC(N)=O)cc2CC1S(=O)(=O)O` (stereo not given), the Potency result was “inactive”.

Turning to `Nc1c2c(nc3ccccc13)CCCC2`, the Potency entry is “inactive”.

Regarding `O=C(c1ccc(C(=O)N2CCC(N3CCCC3)CC2)c(Nc2ccccc2)c1)N1CCC(N2CCCC2)CC1`, the Potency result was “inactive”.

As for `c1cncc(CN2CCC(n3ncc4c(N5CCOCC5)nc(-c5ccc6[nH]ccc6c5)nc43)CC2)c1`, the Potency is 14800 nM (active).

In the case of `CCOc1ccccc1OCCNC(C)Cc1ccc(OC)c(S(N)(=O)=O)c1` (stereo not given), the Potency entry is “inactive”.

Turning to `COc1cc2nc(N(C)CCCNC(=O)C3CCCO3)nc(N)c2cc1OC` (stereo not given), the Potency entry was “inactive”.

As to `COc1cccc(N(C)C(=S)Oc2ccc3c(c2)CCCC3)n1`, the Potency result is “inactive”.

As for `CC[C@@H]1C(=O)N(C)c2cnc(Nc3ccc(C(=O)NC4CCN(C)CC4)cc3OC)nc2N1C1CCCC1`, the Potency is 46.9 nM (active).

For `COc1cccc2nc(-c3cccs3)nc(NN3C(=O)C=C(C)C3=O)c12`, the Potency is 935 nM (active).

Take `COc1cc(CCc2cc(NC(=O)c3ccc(N4C[C@@H](C)N[C@@H](C)C4)cc3)n[nH]2)cc(OC)c1`: the Potency is 4690 nM (active).

For `CC[C@@H]1C(=O)N(C)c2cnc(Nc3ccc(C(=O)NC4CCC(N5CCN(CC6CC6)CC5)CC4)cc3OC)nc2N1C(C)C` (stereo not given in full), the Potency is 83.3 nM (active).

As for `O=C(C=Cc1ccc(CN(CCO)CCc2c[nH]c3ccccc23)cc1)NO`, the Potency is 264 nM (active).

For the compound `Cc1cnc(C(=O)O)c[n+]1[O-]`, the Potency entry is “inactive”.

Regarding `CC(C)Cc1ccc(C(C)C(=O)O)cc1` (stereo not given), the Potency was 12900 nM (active).

For `C[C@H]1c2cccc(O)c2C(O)=C2C(=O)[C@]3(O)C(O)=C(C(N)=O)C(=O)[C@@H](N(C)C)[C@@H]3[C@@H](O)[C@@H]21`, the Potency entry is “inactive”.

Consider `O=C(Nc1ncc(-c2cc(C(F)F)nn2-c2c(Cl)cccc2Cl)s1)C1CC1`, for which the Potency is 1180 nM (active).

`C=C1C(=O)O[C@H]2[C@@H]1CCC(C)=CCC[C@@]1(C)O[C@@H]21`: the Potency was 833 nM (active).
